# ALOX12 inh – Primary qHTS assay for inhibitors of human arachidonate 12S-lipoxygenase (ALOX12): Round 2; Polyunsaturated fatty acid lipoxygenase ALOX12 (Homo sapiens), P18054; 580,000 compounds, 1.1% hits; Potency, µM (titrated, usually from 108 µM), inactives show at the highest dose activity change, negative = inhibition, actives largely listed as inhibitors; AID 1671190, 2021; purified 12hLO, xylenol orange hydroperoxide absorbance; also: % is scaled to controls: 0 for no effect and ±100 for the full control effect
# Target sequence (P18054 whole entry, looked up): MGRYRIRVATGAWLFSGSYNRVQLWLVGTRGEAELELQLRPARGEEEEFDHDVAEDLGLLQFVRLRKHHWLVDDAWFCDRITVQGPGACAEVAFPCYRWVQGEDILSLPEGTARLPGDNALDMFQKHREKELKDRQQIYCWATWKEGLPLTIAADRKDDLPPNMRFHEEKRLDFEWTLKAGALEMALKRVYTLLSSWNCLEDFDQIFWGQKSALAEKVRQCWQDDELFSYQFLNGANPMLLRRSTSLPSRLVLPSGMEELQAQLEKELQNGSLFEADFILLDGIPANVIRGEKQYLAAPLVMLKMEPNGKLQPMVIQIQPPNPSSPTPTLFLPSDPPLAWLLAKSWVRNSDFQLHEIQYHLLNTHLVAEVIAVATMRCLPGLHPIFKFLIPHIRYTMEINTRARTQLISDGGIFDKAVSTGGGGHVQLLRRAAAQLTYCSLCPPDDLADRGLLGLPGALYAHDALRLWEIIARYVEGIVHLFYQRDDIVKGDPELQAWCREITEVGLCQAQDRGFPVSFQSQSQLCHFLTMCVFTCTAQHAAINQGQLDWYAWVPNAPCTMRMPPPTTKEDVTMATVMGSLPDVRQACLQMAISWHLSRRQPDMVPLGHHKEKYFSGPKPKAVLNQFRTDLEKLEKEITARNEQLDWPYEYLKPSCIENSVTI
#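 Hydroperoxide product was detected by ferrous iron/xylenol orange as the 573 to 405 nm absorbance ratio. Arachidonic acid at 40 uM (final) was turned over for 30 min at room temperature by 150 nM human 12hLO, pH 7.0 Hepes buffer, after 15 min compound preincubation.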
# PINK1 modulator – A Quantitative High throughput Screen to Identify Chemical Modulators of PINK1 Expression; PINK1 immunofluorescence, high-content cytometry, 24 h; Potency, µM (titrated, usually from 76.6 µM), for the others: at the highest dose activation (PINK1 increase), most hits filed as activators; 410,000 compounds, 0.2% hits; AID 624263, 2012; active = well fitted activation curve with a large enough effect; inconclusive = small, poorly fitted or top-dose-only effect; cell line not stated here; also: % of control where 0% means no effect; nearly all actives have a fitted effect of over 65% in size
#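 PINK1 protein level read as immunofluorescence by microplate cytometer in a fixed, stained stable cell line after 24 h exposure to five compound concentrations, with CCCP as control.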
# KB-3-1 tox – qHTS assay for MDR1-selective chemotherapeutics: Primary screen using the parental adenocarcinoma cell KB-3-1; KB-3-1 viability, CellTiter-Glo ATP luminescence, 72 h; Potency, µM (titrated, usually from 46.1 µM), usual class: cytotoxic; 400,000 compounds, 1.4% hits; AID 1347075, 2019; also: % is scaled to controls: 0 for no effect and ±100 for the full control effect; nearly all actives have a fitted effect of over 60% in size
#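 Parental KB-3-1 viability, qHTS format: 72 h compound exposure, 37 °C; CellTiter-Glo; media-only wells and DMSO plates as controls; concentration-effect fits on corrected data.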
# MCF10A rereplic – A quantitative high throughput screen for small molecules that induce DNA re-replication in MCF 10a normal breast cells. MCF 10A DNA re-replication, Hoechst nuclear intensity, 48 h. Potency, µM (top dose mostly 46.1 µM), for the others: top-dose activity, positive = re-replication, hits mostly activators. 350,000 compounds, 2.9% hits. AID 624296, 2012; also: % of control where 0% means no effect; nearly all actives have a fitted effect of over 50% in size
# KB-V1 MDR tox – qHTS assay for MDR1-selective chemotherapeutics: Primary screen using the drug-selected MDR subline cells KB-V1 | 400,000 compounds, 3.4% hits | KB-V1 MDR cells viability, CellTiter-Glo, 72 h | Potency, µM (titrated, usually from 46.1 µM), actives largely listed as cytotoxic; also: % is scaled to controls: 0 for no effect and ±100 for the full control effect; nearly all actives have a fitted effect of over 60% in size
#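 Luminescent ATP read-out (CellTiter-Glo, 10 min) measures survival of drug-selected KB-V1 MDR cells after 72 h, 37 degrees C compound exposure. Medium: phenol-red-free DMEM, 10% FBS. Values from fitted concentration-response curves.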
# SW480 rerep – A quantitative high throughput screen for small molecules that induce DNA re-replication in SW480 colon adenocarcinoma cells. 340,000 compounds, 1.8% hits. AID 624297, 2012. SW480 DNA re-replication, Hoechst DNA content imaging, 48 h. Potency, µM (titrated, usually from 46.1 µM), for the others: top-dose re-replication activation, actives largely listed as activators; also: % of control where 0% means no effect; nearly all actives have a fitted effect of over 55% in size
#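 250 cells/well; 23 nL cpd via pin tool; 48 hr, 37 C, 5% CO2; Hoechst 40 min; imager read of total nuclear intensity, ex 405/em 500-530 nm.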
# An asterisk follows results filed as active; i = inactive; ? = inconclusive; . = not tested or not shown; [ ] = remark or other dose. This is a sample that favours compounds with a hit; in the whole collection about 5.8% have one here. Unless noted, calls follow the shape of the dose curve; as a rule, active = well fitted curve in the direction sought with a large enough effect; inconclusive = small, poorly fitted or top-dose-only effect, or another doubt; inactive = no such curve, though single readings can be large; an effect the other way counts as inactive or inconclusive. Potency is read from the fitted curve at half-maximal effect.
SMILES,ALOX12 inh,PINK1 modulator,KB-3-1 tox,MCF10A rereplic,KB-V1 MDR tox,SW480 rerep
CCc1n[nH]c2c1/C(=N\O)CC(C)(C)C2,-7.2%,-1.7%,i,8.3%,i,4.4%
Cc1ccnc(SCCCn2c(Br)nc3c2c(=O)[nH]c(=O)n3C)n1,13.2%,.,.,.,.,.
O=S(=O)(Nc1cccc2c1CCCC2)c1cc(F)ccc1F,-0.7%,.,.,.,.,.
O=C1CSC(=S)N1N=Cc1c(F)cccc1Cl,?,1.4%,?,.,i,.
Cc1ccc(C)c(OCC(=O)Nc2ccc3c(c2)OCO3)c1C,10.8%,0.5%,8.2µM*,6.1%,?,?
CN(CCc1noc(C(=O)NCc2ccccc2)n1)C(=O)Nc1ccc(F)c(Cl)c1,8.7%,.,.,.,.,.
N#CC1=C(N)Oc2cc3ccccc3cc2C1c1cccnc1 (configuration not stated),0.0%,10.0%,5.8µM*,7.08µM*,?,17.8µM*
COC(=O)c1c(-c2ccc3ccccc3c2)csc1NC(=O)Cc1ccc(OC)c(OC)c1,?,4.9%,?,?,14.6µM*,?
Nc1ccc2nc(CCCCCCc3nc4ccc(N)cc4[nH]3)[nH]c2c1,28.6%,-0.4%,i,-0.9%,i,-4.0%
COc1cc(Br)c(CC2c3cc(OC)c(OC)cc3CCN2C)cc1OC (configuration not stated),125.1%,-5.7%,i,-1.0%,20.6µM*,0.3%
CCn1c(=O)c([N+](=O)[O-])c(Cl)c2ccccc21,.,-1.7%,?,25.8%,i,8.2µM*
CC(=O)c1ccc(NC(=O)CN2C(=O)NC3(CCC(C)CC3)C2=O)cc1 (configuration not stated),-5.3%,.,.,.,.,.
COC(=O)c1ccccc1COc1cccn2c(N(C)CC3CC3)c(C)nc12,1.3%,?,?,.,14.6µM*,.
Cn1c(Oc2ccc(-c3ccc(Br)cc3)cc2)c(C#N)c(=O)n(C)c1=O,12.6µM*,.,.,.,.,.
CCCCN1C(=O)/C(=C2/Sc3ccccc3N2C)S/C1=N\c1ncn[nH]1,-2.8%,8.2%,?,14.6%,?,14.6µM*
Cn1cccc1/C=N/n1c(-c2ccccc2)n[nH]c1=S,?,-0.7%,i,-31.5%,i,10.9%
CC(=O)Nc1ccc(NC(=O)c2ccc3nc[nH]c3c2)cc1,71.3%,.,.,.,.,.
COc1cccc(C2c3c(oc4ccc(Cl)cc4c3=O)C(=O)N2c2cc(C)on2)c1OC (configuration not stated),?,12.6µM*,i,-4.7%,i,-12.4%
Cc1nc(N)nc(Nc2ccc(Cl)cc2)c1Br,-19.2%,-7.0%[38.3 µM],?,0.2%,20.6µM*,-1.3%
CCN(CC)S(=O)(=O)c1cccc(-c2n[nH]c(=S)n2CC(C)C)c1,31.6µM*,-0.3%,i,6.9%,?,5.9%
O=C(C#Cc1ccccc1)c1ccccc1,-12.0%,-0.7%,i,.,?,.
Cc1c(C(=O)NCc2ccccc2Cl)sc2ncnc(N(C)C3CCCCC3)c12,1.6%,-0.7%,20.6µM*,.,?,.
O=C1N/C(=C/c2ccc(Br)cc2)C(O)=C1C=NCc1ccccc1,-0.5%,11.9%,4.61µM*,?,?,?
CCOC(=O)c1ccc(NC(=O)N2Cc3[nH]cnc3C[C@H]2c2nc(C(C)C)no2)cc1,43.3%[176 µM],.,.,.,.,.
